In PubChem BioAssay AID651650 (Sanford-Burnham Center for Chemical Genomics, 2012):

What follows are compounds tested against Neuropilin-1 (Homo sapiens) (UniProt O14786) (assay: NRP-1 b1b2 CendR peptide binding inhibitors, dose response, biochemical, FP and AlphaScreen panel (AID 651650)). Settings: NRP-1 b1b2 / RPARPAR peptide binding, FP or AlphaScreen; run 1, at 100 µM (top of the series).
Neuropilin-1 (Homo sapiens), sequence (O14786 whole entry, looked up): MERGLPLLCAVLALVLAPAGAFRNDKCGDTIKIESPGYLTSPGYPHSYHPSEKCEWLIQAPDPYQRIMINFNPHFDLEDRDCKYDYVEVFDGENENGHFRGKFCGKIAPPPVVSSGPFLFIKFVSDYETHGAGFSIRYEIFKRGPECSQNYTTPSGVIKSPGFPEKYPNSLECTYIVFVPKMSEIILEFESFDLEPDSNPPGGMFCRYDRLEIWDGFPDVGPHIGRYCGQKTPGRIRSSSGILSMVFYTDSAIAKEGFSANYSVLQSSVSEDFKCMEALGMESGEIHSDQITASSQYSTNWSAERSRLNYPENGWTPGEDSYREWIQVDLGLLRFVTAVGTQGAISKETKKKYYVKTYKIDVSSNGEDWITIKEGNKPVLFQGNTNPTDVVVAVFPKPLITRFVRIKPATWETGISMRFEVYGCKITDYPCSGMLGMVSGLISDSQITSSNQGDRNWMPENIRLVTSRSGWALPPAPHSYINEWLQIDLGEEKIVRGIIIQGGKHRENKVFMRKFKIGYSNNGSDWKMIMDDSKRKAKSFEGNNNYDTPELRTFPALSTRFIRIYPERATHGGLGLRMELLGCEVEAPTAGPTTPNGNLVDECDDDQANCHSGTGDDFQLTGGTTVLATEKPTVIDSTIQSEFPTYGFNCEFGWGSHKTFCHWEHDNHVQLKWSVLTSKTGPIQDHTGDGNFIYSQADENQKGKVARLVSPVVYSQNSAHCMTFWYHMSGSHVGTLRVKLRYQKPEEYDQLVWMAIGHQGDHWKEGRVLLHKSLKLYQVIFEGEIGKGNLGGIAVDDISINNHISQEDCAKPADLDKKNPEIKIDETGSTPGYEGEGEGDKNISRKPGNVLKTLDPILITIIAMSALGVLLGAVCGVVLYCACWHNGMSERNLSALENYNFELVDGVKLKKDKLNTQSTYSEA

Compared with `COCc1cccc(-c2csc(C(C)(O)c3ccccc3)n2)c1` (stereo not drawn), `Cc1ccc(C(=O)O)cc1NC(=O)Nc1cccc2ccccc12` is higher in inhibition: 25.6% for the first, 30.6% for the second.

Compared with `CCOC(=O)C[C@H]1c2cc(C(F)(F)F)ccc2S(=O)(=O)N1Cc1ccccc1`, `O=S1(=O)CCOC[C@H](Cc2ccccc2)N1Cc1ccccc1F` is lower in inhibition: 59.5% for the first, 46.5% for the second.

First: COc1c2ccc(C(=O)NCc3cc(C(F)(F)F)cc(C(F)(F)F)c3)cc2nn1C
Second: CC(=O)OC[C@@H]1CN(Cc2cccc(C(F)(F)F)c2)C[C@H](n2cnc3c(NCc4ccco4)ncnc32)O1
The inhibition of the first is lower: 38.2% for the first, 54.5% for the second.

First: CC(/C=C/c1ccccc1)=N\NC(=O)CCc1ccccc1
Second: CC(NCCOCCOc1ccccc1)c1ccccc1 (stereo not drawn)
The inhibition of the first is lower: 19.2% for the first, 39.6% for the second.

First: c1ccc2c3n(nc2c1)CCCO3
Second: COC(=O)n1c(=O)oc2ccccc21
The inhibition of the first is lower: 27.6% for the first, 50% for the second.

First: COC(=O)CCCC1=CC2=CC(=O)C(C)(OC(=O)c3cccs3)C(=O)C2=CN1CCCOC(C)C (stereo not drawn)
Second: CCC1=C(OC(=O)N(CC)CC)N2C(=O)OC(=NCC(=O)OC)[C@]2(Cc2ccccc2)[C@H]2C1=CC[C@H]1C(=O)N(CC(=O)OC)C(=O)[C@H]12
The inhibition of the first is higher: 93.3% for the first, 70.2% for the second.

Compared with `CCC1Nc2ncnc(N3CCCCC3)c2N(Cc2ccc(C)cc2)C1=O` (stereo not drawn), `CC(C)(C)n1nc(-c2ccc(F)cc2)c2c(N)ncnc21` is higher in inhibition: 18.8% for the first, 39.3% for the second.

First: NC(=S)NNC(=S)Nc1ccccc1
Second: CC(Oc1ccccc1)C(=O)NC1=NCCS1 (stereo not drawn)
The inhibition of the first is lower: 9.47% for the first, 51.9% for the second.

First: Cc1[nH]n(-c2ccccc2)c(=S)c1C=Nc1cccc([N+](=O)[O-])c1
Second: COc1cccc(-c2ccc3c(c2)N(Cc2ccccc2OC)C(=O)C(C)S3)c1 (stereo not drawn)
The inhibition of the first is higher: 14.4% for the first, -18.6% for the second.

Compared with `Cn1c(=O)c2[nH]c(NCCCN3CCOCC3)nc2n(C)c1=O`, `O=C(NCCCN1CCOCC1)c1ccc2c(=O)n(-c3ccc(F)c(Cl)c3)c(=S)[nH]c2c1` is lower in inhibition: 44.2% for the first, 35.9% for the second.

Compared with `CCCc1c(O)c2ccccc2[nH]c1=O`, `O=c1c2cn[nH]c2nc(SCc2ccccc2F)n1-c1ccc(Br)cc1` is higher in inhibition: 5.68% for the first, 53.3% for the second.

Going from `Cn1cccc1C1Nc2ccccc2NC2=C1C(=O)CC(C)(C)C2` (stereo not drawn) to `CC(C)c1ccc(S(=O)(=O)N2CCN(C(=O)CN3C(=O)c4ccccc4C3=O)CC2)cc1`, the inhibition rises from 12.9% to 64.7%.

First: Cc1ccccc1-c1cnc(C(O)c2ccc(F)c(F)c2)[nH]1 (stereo not drawn)
Second: CC(Nc1ccc2ccccc2c1)C(=O)N/N=C/c1ccncc1 (stereo not drawn)
The inhibition of the first is lower: 43.1% for the first, 45.8% for the second.

Going from `CC(=O)Nc1ccc(Oc2cc(C#N)c(C#N)cc2N2CCOCC2)cc1` to `CCOc1ccc(S(=O)(=O)NNC(=O)c2cc3ccccc3o2)cc1`, the inhibition falls from 10.4% to 1.91%.

First: CC(C)(C)OC(=O)N1CCN(C(=O)c2[nH]cnc2C(=O)NCc2ccccc2)CC1
Second: O=C(CCCNC(=O)/C(=C\c1ccc(F)cc1)NC(=O)c1ccccc1)OCc1ccccc1
The inhibition of the first is higher: 34.4% for the first, -33% for the second.

Compared with `COc1ccc([C@H]2/C=C\CN(S(C)(=O)=O)[C@@H](C)C(=O)N2Cc2ccc(F)cc2)cc1`, `CCNS(=O)(=O)c1ccc(CCC(=O)O)cc1` is lower in inhibition: 28.8% for the first, 23.4% for the second.

Going from `FC(F)(F)C1CC(c2cccs2)Nc2ncnn21` (stereo not drawn) to `Cn1c(SCc2nc3ccccc3s2)nnc1-c1cccs1`, the inhibition rises from 46% to 65.1%.

First: COc1ccc2c(c1OC)CN1CCc3cc4c(cc3[C@@H]1[C@@H]2O)OCO4
Second: CC(CN1CCCCC1)OC(=O)c1ccc(Cl)cc1Cl (stereo not drawn)
The inhibition of the first is lower: -3.65% for the first, 30.1% for the second.

Compared with `O=C1c2cc([N+](=O)[O-])cc3cc([N+](=O)[O-])cc(c23)C(=O)N1c1ccccn1`, `CN(C(=O)COC(=O)c1cnc(Cl)c(Cl)c1)C1CCCCC1` is higher in inhibition: 17.2% for the first, 49.2% for the second.
